ssDAF-12 act = S. stercoralis DAF-12 nuclear receptor activators, primary screen, cell-based, luminescence, HEK293, GRIP1 co-expression, lit1-tk-luc. HEK293 ssDAF-12/GRIP1 lit1-tk-luc reporter; % of 3 µM dafachronic acid response. activation, % at 6.8 µM. hit rate 1% among 370,000. AID 652126, 2013;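 active = activation above the mean over all tested compounds plus 3 SD, cut at about 0.9% in these data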
DAX1 inh-1 = DAX1 (NR0B1) inhibitors, primary screen, cell-based, HEK293, Gal4-DAX1, luciferase luminescence. hit rate 0.99% among 340,000. Nuclear receptor subfamily 0 group B member 1 (Homo sapiens), P51843. HEK293 Gal4-DAX1 luciferase reporter. AID 504766, 2011. inhibition, % at 6.75 µM;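 active = inhibition above the mean over all tested compounds plus 3 SD, cut at about 4.2% in these data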;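 note: inhibition shows as a rise in luminescence from relieved DAX1 repression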
Target sequence (P51843 207-470 limits assumed): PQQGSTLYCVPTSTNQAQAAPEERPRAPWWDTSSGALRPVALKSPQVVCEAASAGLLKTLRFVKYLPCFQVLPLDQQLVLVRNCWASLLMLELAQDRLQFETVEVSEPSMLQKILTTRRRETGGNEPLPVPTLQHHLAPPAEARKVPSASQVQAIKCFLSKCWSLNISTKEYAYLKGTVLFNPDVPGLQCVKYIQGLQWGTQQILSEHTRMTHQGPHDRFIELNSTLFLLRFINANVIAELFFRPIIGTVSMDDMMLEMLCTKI
DAX1 inh-2 = DAX1 (NR0B1) inhibitors on StAR promoter, primary screen, cell-based, luminescence, SF-1 (NR5A1), full-length DAX-1. HEK293T StAR-luciferase reporter, SF-1/DAX-1 repression relief. inhibition, % at 6.8 µM. hit rate 1.1% among 370,000. AID 652010, 2013;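 active = inhibition above the mean over all tested compounds plus 3 SD, cut at about 3.6% in these data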;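 note: higher inhibition means more luminescence from relief of DAX-1 repression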
hgDAF-12 ag = H. glycines DAF-12 receptor agonists, primary screen, cell-based, luminescence, HEK293, GAL4 fusion, UAS-luciferase; activation, % at 6.8 µM; AID 687014, 2013; HEK293 GAL4-hgDAF12 UAS-luciferase reporter, agonist luminescence; normalized to butyrate control; hit rate 1.8% among 370,000;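 active = activation above a cutoff set at the mean of all screened compounds plus 3 SD, cut at about 10% in these data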
hcDAF-12 act = H. contortus DAF-12 nuclear receptor activators, primary screen, cell-based, luminescence, HEK293, lit1-tk-luc reporter; HEK293 hcDAF-12 lit1-tk-luc reporter; 0% DMSO, 100% Δ7-dafachronic acid; activation, % at 6.8 µM; hit rate 1.4% among 370,000; AID 652067, 2013;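 active = activation above the mean of all tested compounds plus 3 SD, cut at about 5.5% in these data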
DAX1 conf = DAX1 (NR0B1) inhibitors relieving SF-1 repression, confirmation, cell-based, luminescence, HEK293T, full-length DAX-1, SF-1 activated StAR promoter. HEK293T StAR-promoter luciferase reporter, SF-1/DAX-1 repression. inhibition, % at 6.8 µM. shares compounds with DAX1 inh-2. hit rate 87% among 2,400;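 active = inhibition above the average of every tested compound plus 3 SD, cut at about 3.8% in these data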
SF1 mutant ctr = StAR reporter signal changes without DAX1, counter-screen for DAX1 inhibitor project, cell-based, luminescence, AF-2 mutant SF-1, transactivation | shares compounds with DAX1 inh-2 | HEK293 StAR-luciferase, SF-1 AF2 mutant | inhibition, % at 6.8 µM | hit rate 78% among 2,400;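 active = inhibition above the mean of all tested compounds plus 3 SD, cut at about 3% in these data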
Of the large screens only hits and unclear results are named; the others gave an inactive call (follow-up assays come after a bar, where shown). Rows were chosen to be rich in hits. Some 4.1% of all compounds tested hit in one or more screens of this group.

CCCNC(=O)Cn1c(=O)oc2cc(S(=O)(=O)N3CC(C)CC(C)C3)ccc21 (stereo unspecified)	none
COc1cccc(CNc2nc3cc(-c4ccccc4C)sc3c(=O)n2C)c1	none (no result: DAX1 inh-1)
NC(=O)Cc1ccc(C(=O)CSc2nnc(-c3ccncc3)n2C2CC2)s1	none
O=C(Nc1nccs1)c1ccc(N2CCOCC2)c([N+](=O)[O-])c1	DAX1 inh-2 7.0 | DAX1 conf 8.4 | SF1 mutant ctr 5.4
O=c1[nH]c2ccccc2cc1-c1nnn(-c2ccc(Cl)c(Cl)c2)n1	none
O=C(NN=Cc1ccc2c(c1)OCO2)c1ccccc1	DAX1 inh-2 5.3, hcDAF-12 act 6.0 | DAX1 conf 11 | SF1 mutant ctr 5.8
O=C(COC(=O)c1ccc(F)cc1Cl)NC1CCCCCCC1	none
O=c1cc(CN2CCN(c3ccc(Cl)c(Cl)c3)CC2)c2ccccc2o1	none (no result: DAX1 inh-1)
Cn1cc(CCNC(=O)c2ccc3nc(Cc4ccccc4F)oc3c2)cn1	DAX1 inh-2 5.0, hgDAF-12 ag 12 | DAX1 conf 7.1 | SF1 mutant ctr 5.8
CC(C)(C)S(=O)(=O)N1C[C@H]2CC(=O)C(CCO)=C2[C@@H]1CCO	none (no result: DAX1 inh-1)
O=C(CCc1ccccc1)Nc1ccc(F)cc1F	none
COc1ccccc1Cc1c(-c2ccc(C)cc2)nc2c(C)cc(Br)cn12	DAX1 inh-2 5.3 (no result: DAX1 inh-1) | DAX1 conf inactive | SF1 mutant ctr inactive
O=C(N/N=C/c1ccncc1)C1C2CCCCCCC21 (stereo unspecified)	none
O=C(Nc1ccc(CN2CCCCC2)cc1)Nc1ccccc1Cl	none
CCN(CC)C(=S)Nc1ccc([N+](=O)[O-])cc1	none
CCOC(=O)c1[nH]c2ccccc2c1NC(C)=O	none
CN[C@H]1C[C@H]2c3cc(-c4ccccc4C)ccc3CCN2C[C@H]1[C@H](C)O	none (no result: DAX1 inh-1)
COCCN1C[C@@H](CO)O[C@@H](n2cnc3c(NC4CCCC4)ncnc32)C1	none (no result: DAX1 inh-1)
CCC(=O)Nc1ccc(-c2nnc(-c3ccccc3)o2)cc1	DAX1 inh-2 4.5, hgDAF-12 ag 10.5 | DAX1 conf 14.5 | SF1 mutant ctr 4.5
Cc1cc(C)c2nc(N3CCN(C(=O)c4ccco4)CC3)sc2c1	DAX1 inh-2 5.0 | DAX1 conf 4.4 | SF1 mutant ctr inactive
COc1ccc(OC)c(S(=O)(=O)NCCS(=O)(=O)N2CCN(c3ccccc3)CC2)c1	none
O=C(OCc1cn([C@@H]2C[C@H](c3ccc(Cl)cc3)N(C(=O)c3cccs3)C[C@H]2O)nn1)c1ccccc1	none
O=C(c1ccncc1)N(c1ccc(N2CCOCC2)cc1)C(c1ccccc1)c1nc2ccccc2[nH]1 (stereo unspecified)	DAX1 inh-2 5.3, hgDAF-12 ag 13.1, hcDAF-12 act 6.2 (no result: DAX1 inh-1) | DAX1 conf 7.7 | SF1 mutant ctr 4.9
Cc1ccc(C)c(OCc2cc(C(=O)N3CCOCC3)no2)c1	DAX1 inh-2 5.7 | DAX1 conf 5.3 | SF1 mutant ctr 4.7
CCCCCCC/C=C(\C)[C@@H](O)[C@@H](C)C(=O)N1CCC[C@@H]1C(=O)O[C@H](C(=O)O[C@@H](C)C(=O)O)[C@@H](C)CC	none (no result: DAX1 inh-1, DAX1 inh-2)
CCCCCCN1CCS(=O)(=O)N(Cc2ccc(OC)cc2)C(C(=O)OC)C1 (stereo unspecified)	none (no result: DAX1 inh-1)
COc1ccccc1C(=O)N/N=C1/NC(=O)CC(C(=O)Nc2ccccc2)S1 (stereo unspecified)	none
COc1cccc(C=Cc2nccc3ccccc23)c1OC	DAX1 inh-2 6.1, hgDAF-12 ag 11 | DAX1 conf 3.8 | SF1 mutant ctr inactive
Cc1cccc2sc(NC(=O)Cn3cccc3)nc12	none
S=C(Nc1ccccc1Br)OCCN1CCCC12CCC(c1ccccc1)CC2 (stereo unspecified)	none (no result: DAX1 inh-1, DAX1 inh-2)
O=C(O)c1ccccc1NN=Cc1ccccc1	DAX1 inh-1 4.5, DAX1 inh-2 5.6 | DAX1 conf 9.3 | SF1 mutant ctr 5.9
Cc1c(S(=O)(=O)Nc2ccc3c(c2)OCCO3)c(=O)n(C)c(=O)n1C	none
O=C(Nc1nccs1)c1ccc(Br)cc1	none
O=C(NNC(=S)Nc1cccc(Cl)c1)c1ccccc1	DAX1 inh-2 5.3 | DAX1 conf 4.8 | SF1 mutant ctr 4.0
O=C(c1ccco1)N1CCN(c2ncccn2)CC1	none
COc1ccc(O)c(C(=O)CC(=O)c2ccncc2)c1	DAX1 inh-2 4.7, hgDAF-12 ag 12 | DAX1 conf 5.7 | SF1 mutant ctr 3.6
CCN(CC)CCNC(=O)c1ccc(NCN2C(=O)NC(c3ccccc3)(c3ccccc3)C2=O)cc1	none (no result: DAX1 inh-1)
Cc1nc2ccc(NC(=O)c3cccs3)cc2s1	DAX1 inh-2 7.4 | DAX1 conf 9.3 | SF1 mutant ctr 4.7
C[C@@H]1OCN(C)[C@H]2C[C@H]3c4[nH]c5cccc(-c6ccccc6)c5c4CCN3C[C@@H]12	none (no result: DAX1 inh-1)
Cc1ccc(S(=O)(=O)N2CCN(c3nc(CN4CCCC4)nc4sc(C)c(C)c34)CC2)cc1	none
CCc1noc(C)c1C(=O)NCCc1ccccc1	DAX1 inh-2 5.3 | DAX1 conf 6.1 | SF1 mutant ctr 4.8
C=CCN(C(=O)c1oc2c(Cl)cc(C)cc2c1C)C1CCS(=O)(=O)C1 (stereo unspecified)	DAX1 inh-2 5.2 | DAX1 conf 6.1 | SF1 mutant ctr 4.0
CNC[C@@H]1OCc2ccccc2-c2c(n(C)c3ccccc23)C(=O)N([C@@H](C)CO)C[C@@H]1C	none (no result: DAX1 inh-1)
CCc1nnc(NC(=O)C2COc3ccccc3O2)s1 (stereo unspecified)	DAX1 inh-2 4.5 | DAX1 conf 6.3 | SF1 mutant ctr 4.0
COCCCNc1ccn2nc(-c3ccccc3)cc2n1	ssDAF-12 act 1.0, DAX1 inh-2 6.5, hcDAF-12 act 6.3 (no result: DAX1 inh-1) | DAX1 conf 15 | SF1 mutant ctr 5.0
O=c1c(CN2CCN(c3cccc(Cl)c3)CC2)coc2c(Cl)cc(Cl)cc12	none
O=C(NCC1COc2ccccc2O1)c1ccc(-n2cncn2)c([N+](=O)[O-])c1 (stereo unspecified)	none
COC(=O)C1(C(=O)OC)C[C@H](/C=C/c2ccccc2)N(Cc2ccccc2OC)[C@@H]1c1cccc(Br)c1	none (no result: DAX1 inh-1)
COc1ccc(C)cc1NC(=O)C(c1ccccc1)N1CCN(CC(=O)NC2CC2)CC1 (stereo unspecified)	none
CC(=O)c1sc(Nc2ccc(Oc3ccccc3)cc2)nc1C	DAX1 inh-2 9.2 (no result: DAX1 inh-1) | DAX1 conf 3.9 | SF1 mutant ctr inactive

Screening results: PubChem, The Scripps Research Institute Molecular Screening Center
